This is an account of results in PubChem BioAssay (NCATS).

Each structure is given as a SMILES string. “And” between values parts separate entries of the source, which are not always exact repeats. Equal entries are not always repeated. Records with an inconclusive call do not appear. The source made the active and inactive calls. Calls follow the shape of the dose curve; as a rule, active = well fitted inhibition curve with a large enough effect; inconclusive = small, poorly fitted or top-dose-only effect; inactive = flat fitted curve, though single readings scatter.
% is scaled to controls: 0 for no effect and ±100 for the full control effect.

One experiment in a line: Drug repurposing screens with cells derived from glioblastoma tumor samples (AID 1345199). Also: nearly all actives have a fitted effect of over 40% in size. Particulars: GBM patient neurospheres viability, ATP luminescence, 48 h; at 45.9 µM (top of the series); tumour line D. The method, boiled down:
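Primary testing used CD133+ neurospheres from four GBM patients, seven concentrations, 48 h exposure and ATP-based viability; confirmation added three slower-growing patient lines.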
Consider `CCN(CC)Cc1nccn1-c1ccc([N+](=O)[O-])cc1C(=O)c1ccccc1Cl`, for which the activity, negative = cell killing was -13.7% (inactive).

For `Cc1ncc2n1-c1ccc(Cl)cc1C(c1ccccc1F)=NC2`, the activity, negative = cell killing is -1.25% (inactive). Regarding `COC(=O)C1=CCCN(C)C1`, the activity, negative = cell killing was -12.9% (inactive). Still for that read-out and setting: for `C#C[C@]1(O)CC[C@H]2[C@@H]3CCC4=CC(=O)CCC4=C3C=C[C@@]21CC` the value was -22% (inactive); for `CN1C(=O)CN=C(c2ccccc2)c2cc(Cl)ccc21`, -1.05% (inactive). On to `C[N+]1(C)[C@@H]2CC[C@H]1CC(OC(=O)C(CO)c1ccccc1)C2` (some centres undefined), for which the activity, negative = cell killing is -16.2% (inactive). On the same count and under the same terms, for `O=C(O)Cc1ccccc1` the value was -22.9% (inactive); for `CCS(=O)(=O)C(C)(C)S(=O)(=O)CC`, 5.45% (inactive); for `CCC1(c2ccccc2)CCC(=O)NC1=O` (centres undefined), -10.3% (inactive). On the same count and under the same terms, for `CCCC(C)C1(CC)C(=O)N=C(S)NC1=O` (centres undefined) the value was -14.3% (inactive); for `Nc1ccc(N)cc1`, -20.4% (inactive). As for `CNC(=O)NC(O)C(Cl)(Cl)Cl` (centres undefined), the activity, negative = cell killing was 7% (inactive).

Regarding `CC(C)(O)C(Cl)(Cl)Cl`, the activity, negative = cell killing is 6.2% (inactive).

As for `Cc1nnc2n1-c1sc(CCC(=O)N3CCOCC3)cc1C(c1ccccc1Cl)=NC2`, the activity, negative = cell killing is -19.2% (inactive) and -29.4% (inactive).

Consider `CCCCC1C(=O)NC(=O)N(C2CCCCC2)C1=O` (centres undefined), for which the activity, negative = cell killing is 0.724% (inactive). As to `C=CCOC(Cn1ccnc1)c1ccc(Cl)cc1Cl` (centres undefined), the activity, negative = cell killing is -33.6% (inactive). Take `CN1C[C@@H](NS(=O)(=O)N(C)C)C[C@@H]2c3cccc4c3c(cn4C)C[C@H]21`: the activity, negative = cell killing is -25.6% (inactive). Still for that read-out and setting: to `c1cc2c(c(N3CCNCC3)c1)OCCO2` belongs -0.968% (inactive); to `NCc1cccnc1`, -1.09% (inactive).

Turning to `C#C[C@]1(O)C=C[C@H]2[C@@H]3CCC4=CC(=O)CC[C@@H]4[C@H]3CC[C@@]21CC`, the activity, negative = cell killing is -10.7% (inactive). Same read-out and setting: for `C[C@]12C=CC(=O)C=C1CC[C@@H]1[C@@H]2CC[C@@]2(C)[C@H]1CC[C@]2(C)O` the value was -22.4% (inactive); for `CN1C(=O)[C@@H](NC(=O)c2cc3ccccc3[nH]2)N=C(c2ccccc2)c2ccccc21`, -1.15% (inactive). In the case of `CC(C)NCC(O)c1ccc(N)c(C#N)c1` (centres undefined), the activity, negative = cell killing is -5.78% (inactive).

Staying with this experiment, now noted: GBM patient neurospheres viability, ATP luminescence, 48 h; at 46 µM (top of the series); tumour line A.
As to `COC(=O)C1=CCCN(C)C1`, the activity, negative = cell killing is -22.4% (inactive). With `C=CCN1CC[C@]23CCCC[C@H]2[C@H]1Cc1ccc(O)cc13`, the activity, negative = cell killing was 29% (inactive). Still for that read-out and setting: for `O=C(O)Cc1ccccc1` the value was -19.6% (inactive); for `CCC1(c2ccccc2)CCC(=O)NC1=O` (centres undefined), -28.9% (inactive).

As to `CCCC(C)C1(CC)C(=O)N=C(S)NC1=O` (centres undefined), the activity, negative = cell killing was -28.3% (inactive).

For `CNC(=O)NC(O)C(Cl)(Cl)Cl` (centres undefined), the activity, negative = cell killing was -5.01% (inactive).

As to `Cc1nnc2n1-c1sc(CCC(=O)N3CCOCC3)cc1C(c1ccccc1Cl)=NC2`, the activity, negative = cell killing was -18.9% (inactive).

For the molecule `O=C(O)c1nn(Cc2ccc(Cl)cc2Cl)c2ccccc12`, the activity, negative = cell killing is -31.3% (inactive).

Turning to `CCCCC1C(=O)NC(=O)N(C2CCCCC2)C1=O` (centres undefined), the activity, negative = cell killing is -28.6% (inactive). The same measure, in the same setting: for `NCc1cccnc1` the value was -28.1% (inactive). On the same count and under the same terms, for `CC(C)NCC(O)c1ccc(N)c(C#N)c1` (centres undefined) the value was -34.1% (inactive).
